This is an account of results in PMC7862700, “An all-to-all approach to the identification of sequence-specific readers for epigenetic DNA modifications on cytosine”.

Assay in all cases: DAPPL (digital affinity profiling via proximity ligation, sequencing); 10 mM Tris-HCl pH 7.5, 50 mM NaCl, 1 mM DTT, 4% glycerol, room temperature, 30 min; GST-TFs on glutathione beads, 16-mer random dsDNA library, 0.1% formaldehyde crosslink after washing; high values mean tight binding
The target of one experiment is T1, FLI1 (Homo sapiens, UniProt Q01543 1-452).
T1 sequence: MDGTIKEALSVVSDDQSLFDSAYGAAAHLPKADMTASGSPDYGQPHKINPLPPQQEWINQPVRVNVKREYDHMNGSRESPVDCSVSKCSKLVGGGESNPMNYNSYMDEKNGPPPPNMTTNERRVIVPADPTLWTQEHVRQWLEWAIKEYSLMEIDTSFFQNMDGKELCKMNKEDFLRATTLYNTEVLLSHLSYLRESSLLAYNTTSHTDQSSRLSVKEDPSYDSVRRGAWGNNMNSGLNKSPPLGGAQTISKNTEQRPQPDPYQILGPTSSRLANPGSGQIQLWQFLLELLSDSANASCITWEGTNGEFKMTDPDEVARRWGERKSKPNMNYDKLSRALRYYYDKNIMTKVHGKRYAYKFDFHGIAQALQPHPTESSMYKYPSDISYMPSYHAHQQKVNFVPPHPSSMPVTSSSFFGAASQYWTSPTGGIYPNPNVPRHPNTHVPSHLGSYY
To be noted: protein: recombinant; tags: N-terminal GST; dsDNA, one strand shown. The gist of the method:
(§1)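 In yeast, human transcription factors were expressed with a GST fusion, then pulled down on glutathione beads and given DNA barcodes. Pooled with a tag-only sample, they were exposed to 200 nmole of a 16-mer random double-stranded DNA library (Tris/NaCl/DTT/glycerol buffer, room temperature, 30 min), washed, crosslinked with 0.1% formaldehyde, proximity-ligated using BsaI/T4 ligase for 1 h at 37 °C, PCR-amplified and read on an Illumina NextSeq500. Each hexamer's frequency of reads for a factor, divided by the matching frequency for the tag-only sample, gives the binding signal.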

The target of a further experiment is T2, ELK1 (Homo sapiens, UniProt P19419 1-428).
T2 sequence: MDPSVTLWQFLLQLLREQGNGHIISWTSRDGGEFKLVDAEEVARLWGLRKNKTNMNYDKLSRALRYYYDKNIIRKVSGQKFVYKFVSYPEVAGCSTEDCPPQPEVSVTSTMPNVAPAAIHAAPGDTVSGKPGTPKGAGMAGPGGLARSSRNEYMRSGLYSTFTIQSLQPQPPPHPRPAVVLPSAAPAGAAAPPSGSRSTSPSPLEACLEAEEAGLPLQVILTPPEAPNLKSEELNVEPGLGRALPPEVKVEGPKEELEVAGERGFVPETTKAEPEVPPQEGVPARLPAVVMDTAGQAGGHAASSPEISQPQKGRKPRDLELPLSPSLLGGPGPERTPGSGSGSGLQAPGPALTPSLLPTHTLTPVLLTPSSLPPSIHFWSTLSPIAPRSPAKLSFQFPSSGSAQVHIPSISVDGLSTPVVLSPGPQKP
The following applies: protein: recombinant; tags: N-terminal GST; dsDNA, one strand shown. The gist of the method:
as §1

Another experiment concerns the target T3, GABPA (Homo sapiens, UniProt Q06546 1-454).
T3 sequence: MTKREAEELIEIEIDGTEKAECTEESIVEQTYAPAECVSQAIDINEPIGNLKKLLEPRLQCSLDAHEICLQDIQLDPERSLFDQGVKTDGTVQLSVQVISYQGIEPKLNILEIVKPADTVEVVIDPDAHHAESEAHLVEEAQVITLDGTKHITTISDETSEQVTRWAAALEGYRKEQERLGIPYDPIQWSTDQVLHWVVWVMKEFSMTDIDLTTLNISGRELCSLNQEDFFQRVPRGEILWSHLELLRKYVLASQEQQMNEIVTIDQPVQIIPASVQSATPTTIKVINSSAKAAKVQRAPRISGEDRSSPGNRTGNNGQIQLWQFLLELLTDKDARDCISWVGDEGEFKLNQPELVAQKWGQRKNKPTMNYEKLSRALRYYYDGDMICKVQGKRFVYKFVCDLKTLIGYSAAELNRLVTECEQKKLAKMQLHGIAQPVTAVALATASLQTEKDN
The following applies: protein: recombinant; tags: N-terminal GST; dsDNA, one strand shown. In outline: as §1

For another experiment, the target named is T4, ERG (Homo sapiens, UniProt P11308 1-479).
T4 sequence: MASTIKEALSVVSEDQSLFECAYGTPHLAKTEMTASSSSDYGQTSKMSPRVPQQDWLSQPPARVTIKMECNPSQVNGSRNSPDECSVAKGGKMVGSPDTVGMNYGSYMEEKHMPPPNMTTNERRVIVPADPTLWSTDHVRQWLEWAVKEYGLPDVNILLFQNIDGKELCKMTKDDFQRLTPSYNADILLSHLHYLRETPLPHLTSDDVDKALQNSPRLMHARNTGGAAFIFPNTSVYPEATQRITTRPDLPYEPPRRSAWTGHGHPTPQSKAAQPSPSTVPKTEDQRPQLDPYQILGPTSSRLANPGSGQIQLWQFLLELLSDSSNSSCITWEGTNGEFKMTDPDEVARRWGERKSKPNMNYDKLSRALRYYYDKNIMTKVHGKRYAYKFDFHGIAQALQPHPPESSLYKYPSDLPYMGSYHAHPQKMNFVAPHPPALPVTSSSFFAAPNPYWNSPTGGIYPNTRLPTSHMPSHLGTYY
To be noted: protein: recombinant; tags: N-terminal GST; dsDNA, one strand shown. The gist of the method: as §1

For a further experiment, the target named is ELF1 (Homo sapiens, UniProt P32519 1-619). The following applies: protein: recombinant; tags: N-terminal GST; dsDNA, one strand shown. The gist of the method: as §1
ELF1, sequence (P32519 whole entry): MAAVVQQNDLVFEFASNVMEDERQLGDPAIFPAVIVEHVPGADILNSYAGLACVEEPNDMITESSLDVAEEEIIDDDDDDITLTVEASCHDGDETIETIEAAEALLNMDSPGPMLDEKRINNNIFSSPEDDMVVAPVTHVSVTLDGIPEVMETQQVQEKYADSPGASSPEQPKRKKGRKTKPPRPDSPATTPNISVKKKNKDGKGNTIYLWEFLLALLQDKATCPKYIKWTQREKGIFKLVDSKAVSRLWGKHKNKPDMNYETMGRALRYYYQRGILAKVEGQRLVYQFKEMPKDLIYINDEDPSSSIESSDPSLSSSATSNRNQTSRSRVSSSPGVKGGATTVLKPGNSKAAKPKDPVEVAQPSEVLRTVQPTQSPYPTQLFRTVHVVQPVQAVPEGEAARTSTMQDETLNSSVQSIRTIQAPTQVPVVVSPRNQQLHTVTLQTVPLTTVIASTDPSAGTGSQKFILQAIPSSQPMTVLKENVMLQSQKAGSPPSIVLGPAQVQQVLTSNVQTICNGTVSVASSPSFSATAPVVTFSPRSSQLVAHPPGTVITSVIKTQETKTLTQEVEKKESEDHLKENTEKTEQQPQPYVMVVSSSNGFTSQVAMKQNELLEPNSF
Another experiment concerns the target T5, EHF (Homo sapiens, UniProt Q9NZC4 1-300).
T5 sequence: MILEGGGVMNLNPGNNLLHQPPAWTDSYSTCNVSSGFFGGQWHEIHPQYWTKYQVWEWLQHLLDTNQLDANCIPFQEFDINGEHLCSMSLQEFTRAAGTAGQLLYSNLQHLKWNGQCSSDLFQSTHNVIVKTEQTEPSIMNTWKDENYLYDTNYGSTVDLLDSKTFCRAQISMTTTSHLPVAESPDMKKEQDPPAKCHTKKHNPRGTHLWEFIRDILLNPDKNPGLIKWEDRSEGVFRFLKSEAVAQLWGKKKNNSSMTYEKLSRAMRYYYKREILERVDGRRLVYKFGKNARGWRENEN
To be noted: protein: recombinant; tags: N-terminal GST; dsDNA, one strand shown. The gist of the method:
as §1

The next experiment concerns the target SPI1 (Homo sapiens, UniProt P17947 1-270). The following applies: protein: recombinant; tags: N-terminal GST; dsDNA, one strand shown. The gist of the method:
as §1

The target of the next experiment is SPIB (Homo sapiens, UniProt Q01892 1-262). To be noted: protein: recombinant; tags: N-terminal GST; dsDNA, one strand shown. The gist of the method:
as §1

A further experiment addresses T6, ELK3 (Homo sapiens, UniProt P41970 1-407).
T6 sequence: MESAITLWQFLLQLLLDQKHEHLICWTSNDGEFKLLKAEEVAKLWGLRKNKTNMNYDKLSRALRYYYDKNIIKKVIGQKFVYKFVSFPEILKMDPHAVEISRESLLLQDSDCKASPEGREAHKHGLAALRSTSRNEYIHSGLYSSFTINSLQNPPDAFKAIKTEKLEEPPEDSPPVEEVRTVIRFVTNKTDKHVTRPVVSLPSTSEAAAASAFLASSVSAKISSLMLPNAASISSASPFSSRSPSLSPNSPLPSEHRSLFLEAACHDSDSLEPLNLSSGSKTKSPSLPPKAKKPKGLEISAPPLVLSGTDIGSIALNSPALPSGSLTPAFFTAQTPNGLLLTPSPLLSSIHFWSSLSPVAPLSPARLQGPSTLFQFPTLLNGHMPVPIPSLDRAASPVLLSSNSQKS
The following applies: protein: recombinant; tags: N-terminal GST; dsDNA, one strand shown. In outline: as §1

A further experiment addresses T7, FEV (Homo sapiens, UniProt Q99581 1-238).
T7 sequence: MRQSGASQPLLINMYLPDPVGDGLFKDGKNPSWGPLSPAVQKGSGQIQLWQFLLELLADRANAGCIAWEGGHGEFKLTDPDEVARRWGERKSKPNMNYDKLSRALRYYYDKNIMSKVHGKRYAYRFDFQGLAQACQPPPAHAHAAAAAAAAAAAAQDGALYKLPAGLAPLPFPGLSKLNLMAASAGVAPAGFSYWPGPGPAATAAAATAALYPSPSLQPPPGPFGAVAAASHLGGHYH
The following applies: protein: recombinant; tags: N-terminal GST; dsDNA, one strand shown. The gist of the method: as §1

The next experiment concerns the target ETV5 (Homo sapiens, UniProt P41161 1-510). The following applies: protein: recombinant; tags: N-terminal GST; dsDNA, one strand shown. The gist of the method: as §1
The next experiment deals with HSF1 (Homo sapiens, UniProt Q00613 1-529). The following applies: protein: recombinant; tags: N-terminal GST; chain copies: 3; dsDNA, one strand shown. The gist of the method: as §1
HSF1, sequence (Q00613 whole entry): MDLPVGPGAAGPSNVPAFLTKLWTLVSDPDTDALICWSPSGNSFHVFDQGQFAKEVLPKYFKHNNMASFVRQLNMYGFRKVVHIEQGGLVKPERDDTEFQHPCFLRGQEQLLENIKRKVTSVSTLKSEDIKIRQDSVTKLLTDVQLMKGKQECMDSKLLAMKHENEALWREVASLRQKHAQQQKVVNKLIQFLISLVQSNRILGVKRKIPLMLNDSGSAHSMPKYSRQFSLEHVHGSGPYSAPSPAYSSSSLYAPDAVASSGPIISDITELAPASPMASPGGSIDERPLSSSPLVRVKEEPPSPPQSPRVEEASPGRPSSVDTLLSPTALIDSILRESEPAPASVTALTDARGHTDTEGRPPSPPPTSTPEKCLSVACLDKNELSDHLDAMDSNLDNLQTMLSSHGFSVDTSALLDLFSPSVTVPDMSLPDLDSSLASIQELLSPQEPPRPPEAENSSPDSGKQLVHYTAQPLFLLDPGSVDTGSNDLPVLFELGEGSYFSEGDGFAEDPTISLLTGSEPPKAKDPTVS
Another experiment has as its target T8, SPIC (Homo sapiens, UniProt Q8N5J4 1-248).
T8 sequence: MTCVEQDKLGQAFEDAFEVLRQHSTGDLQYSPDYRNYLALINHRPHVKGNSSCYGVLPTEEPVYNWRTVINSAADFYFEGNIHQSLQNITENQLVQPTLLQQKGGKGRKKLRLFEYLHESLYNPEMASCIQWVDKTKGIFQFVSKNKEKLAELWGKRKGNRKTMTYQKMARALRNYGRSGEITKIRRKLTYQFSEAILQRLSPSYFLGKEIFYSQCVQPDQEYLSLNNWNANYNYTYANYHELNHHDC
To be noted: protein: recombinant; tags: N-terminal GST; dsDNA, one strand shown. The gist of the method: as §1

Another experiment has as its target ELF4 (Homo sapiens, UniProt Q99607 1-663). The following applies: protein: recombinant; tags: N-terminal GST; dsDNA, one strand shown. In outline: as §1
Another experiment has as its target T9, ELK4 (Homo sapiens, UniProt P28324-2 1-405).
T9 sequence: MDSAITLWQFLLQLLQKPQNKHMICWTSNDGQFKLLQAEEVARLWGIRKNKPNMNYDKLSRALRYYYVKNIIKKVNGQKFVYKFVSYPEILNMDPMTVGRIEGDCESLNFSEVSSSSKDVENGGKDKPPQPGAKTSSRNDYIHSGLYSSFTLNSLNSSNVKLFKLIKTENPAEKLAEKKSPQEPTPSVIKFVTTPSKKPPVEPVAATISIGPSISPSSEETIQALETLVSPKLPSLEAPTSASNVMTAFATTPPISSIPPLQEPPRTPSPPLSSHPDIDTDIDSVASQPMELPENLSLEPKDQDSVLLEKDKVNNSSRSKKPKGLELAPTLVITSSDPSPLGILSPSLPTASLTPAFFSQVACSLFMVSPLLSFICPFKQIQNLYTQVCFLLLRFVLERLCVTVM
To be noted: protein: recombinant; tags: N-terminal GST; dsDNA, one strand shown. In outline: as §1

The next experiment concerns the target T10, ETV2 (Homo sapiens, UniProt O00321 1-342).
T10 sequence: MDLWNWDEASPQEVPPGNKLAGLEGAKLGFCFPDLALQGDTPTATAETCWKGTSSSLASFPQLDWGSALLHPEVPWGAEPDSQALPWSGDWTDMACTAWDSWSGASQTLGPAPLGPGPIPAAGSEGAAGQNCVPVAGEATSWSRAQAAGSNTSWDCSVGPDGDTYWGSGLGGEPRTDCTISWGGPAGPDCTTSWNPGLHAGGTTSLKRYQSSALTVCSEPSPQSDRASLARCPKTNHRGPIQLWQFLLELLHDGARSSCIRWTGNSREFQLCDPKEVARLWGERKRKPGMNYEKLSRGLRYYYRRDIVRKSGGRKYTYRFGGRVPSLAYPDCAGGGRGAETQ
To be noted: protein: recombinant; tags: N-terminal GST; dsDNA, one strand shown. In outline: as §1

The next experiment deals with T11, ELF3 (Homo sapiens, UniProt P78545 1-371).
T11 sequence: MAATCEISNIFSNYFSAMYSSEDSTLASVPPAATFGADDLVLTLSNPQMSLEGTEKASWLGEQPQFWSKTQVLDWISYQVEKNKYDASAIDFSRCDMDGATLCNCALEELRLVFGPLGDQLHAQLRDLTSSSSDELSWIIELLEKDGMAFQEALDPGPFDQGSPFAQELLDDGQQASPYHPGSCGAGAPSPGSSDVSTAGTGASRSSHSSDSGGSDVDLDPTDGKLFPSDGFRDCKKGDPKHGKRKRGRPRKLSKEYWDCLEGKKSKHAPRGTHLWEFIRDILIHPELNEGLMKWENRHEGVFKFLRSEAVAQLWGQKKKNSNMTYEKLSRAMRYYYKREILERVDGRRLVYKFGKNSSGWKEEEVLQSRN
To be noted: protein: recombinant; tags: N-terminal GST; dsDNA, one strand shown. The gist of the method:
as §1

The target in another experiment is CRX (Homo sapiens, UniProt O43186 1-299). To be noted: protein: recombinant; tags: N-terminal GST; dsDNA, one strand shown. In outline: as §1
CRX, sequence (O43186 whole entry): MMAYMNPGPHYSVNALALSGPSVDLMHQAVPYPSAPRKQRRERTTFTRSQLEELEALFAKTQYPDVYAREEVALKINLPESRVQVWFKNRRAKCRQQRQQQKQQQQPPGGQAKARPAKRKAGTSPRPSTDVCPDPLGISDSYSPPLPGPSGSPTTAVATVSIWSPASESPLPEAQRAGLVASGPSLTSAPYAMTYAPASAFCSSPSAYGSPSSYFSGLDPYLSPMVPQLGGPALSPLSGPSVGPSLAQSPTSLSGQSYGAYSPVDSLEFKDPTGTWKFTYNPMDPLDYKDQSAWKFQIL
For another experiment, the target named is ETV1 (Homo sapiens, UniProt P50549 1-477). To be noted: protein: recombinant; tags: N-terminal GST; dsDNA, one strand shown. The gist of the method: as §1
ETV1, sequence (P50549 whole entry): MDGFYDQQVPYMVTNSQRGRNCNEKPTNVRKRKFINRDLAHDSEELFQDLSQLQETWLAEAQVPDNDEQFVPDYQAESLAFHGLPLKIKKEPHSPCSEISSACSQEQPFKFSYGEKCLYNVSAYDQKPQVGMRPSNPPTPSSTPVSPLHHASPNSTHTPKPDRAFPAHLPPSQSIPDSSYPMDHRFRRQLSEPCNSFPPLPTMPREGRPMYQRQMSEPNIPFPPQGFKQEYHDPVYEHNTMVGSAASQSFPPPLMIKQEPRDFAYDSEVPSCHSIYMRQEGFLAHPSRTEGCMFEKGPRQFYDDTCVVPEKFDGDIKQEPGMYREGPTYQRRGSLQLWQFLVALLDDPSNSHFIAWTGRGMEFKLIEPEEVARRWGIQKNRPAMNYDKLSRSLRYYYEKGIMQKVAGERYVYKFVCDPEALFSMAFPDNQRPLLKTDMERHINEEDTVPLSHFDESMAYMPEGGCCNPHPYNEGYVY

SPIB, sequence (Q01892 whole entry): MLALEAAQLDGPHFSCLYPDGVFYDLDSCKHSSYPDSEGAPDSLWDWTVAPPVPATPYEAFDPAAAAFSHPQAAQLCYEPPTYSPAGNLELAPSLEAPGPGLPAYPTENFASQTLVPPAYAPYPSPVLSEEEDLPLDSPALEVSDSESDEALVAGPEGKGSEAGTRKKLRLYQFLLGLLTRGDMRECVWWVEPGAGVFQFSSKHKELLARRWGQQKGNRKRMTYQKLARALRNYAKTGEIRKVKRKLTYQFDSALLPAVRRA
ETV5, sequence (P41161 whole entry): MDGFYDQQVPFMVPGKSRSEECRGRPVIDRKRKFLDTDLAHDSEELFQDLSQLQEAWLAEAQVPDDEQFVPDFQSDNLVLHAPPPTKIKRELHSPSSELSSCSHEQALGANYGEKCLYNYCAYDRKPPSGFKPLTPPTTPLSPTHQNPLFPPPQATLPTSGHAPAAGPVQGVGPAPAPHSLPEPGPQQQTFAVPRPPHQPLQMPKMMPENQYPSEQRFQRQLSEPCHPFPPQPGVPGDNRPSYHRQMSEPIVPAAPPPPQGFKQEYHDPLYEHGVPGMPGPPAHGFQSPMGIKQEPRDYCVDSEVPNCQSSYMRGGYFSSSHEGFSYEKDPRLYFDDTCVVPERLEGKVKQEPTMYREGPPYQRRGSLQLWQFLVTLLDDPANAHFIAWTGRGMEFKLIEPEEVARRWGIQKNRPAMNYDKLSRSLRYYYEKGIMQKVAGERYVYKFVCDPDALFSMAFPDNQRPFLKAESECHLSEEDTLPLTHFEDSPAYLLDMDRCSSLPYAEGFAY
ELF4, sequence (Q99607 whole entry): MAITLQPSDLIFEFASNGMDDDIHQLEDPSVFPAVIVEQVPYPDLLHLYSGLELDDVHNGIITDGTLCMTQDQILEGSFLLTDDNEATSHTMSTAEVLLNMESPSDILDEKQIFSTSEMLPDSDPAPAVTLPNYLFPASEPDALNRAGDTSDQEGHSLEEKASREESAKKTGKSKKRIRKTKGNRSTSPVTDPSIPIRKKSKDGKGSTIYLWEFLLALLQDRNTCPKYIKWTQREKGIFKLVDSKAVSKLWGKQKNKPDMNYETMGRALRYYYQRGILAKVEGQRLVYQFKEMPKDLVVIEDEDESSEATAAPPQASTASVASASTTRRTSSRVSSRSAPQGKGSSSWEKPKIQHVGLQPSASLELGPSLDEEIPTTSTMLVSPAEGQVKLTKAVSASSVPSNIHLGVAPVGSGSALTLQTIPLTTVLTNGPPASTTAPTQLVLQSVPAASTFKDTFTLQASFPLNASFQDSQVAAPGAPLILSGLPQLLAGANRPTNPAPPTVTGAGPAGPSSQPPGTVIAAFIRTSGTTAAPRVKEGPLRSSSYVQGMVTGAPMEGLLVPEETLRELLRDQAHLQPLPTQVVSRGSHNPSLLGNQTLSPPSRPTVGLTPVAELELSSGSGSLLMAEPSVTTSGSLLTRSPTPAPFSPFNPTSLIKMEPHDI

On to CTATTG, for which the binding signal with FLI1 is 1.33 fold enrichment (6-mer frequency, TF over GST control); in the experiment with ELK1 it was 1.33 fold enrichment (6-mer frequency, TF over GST control); in the experiment with GABPA, 1.31 fold enrichment (6-mer frequency, TF over GST control); with ERG, 1.3 fold enrichment (6-mer frequency, TF over GST control); with ELF1, 1.37 fold enrichment (6-mer frequency, TF over GST control); in the experiment with EHF, 1.28 fold enrichment (6-mer frequency, TF over GST control). Moreover, the binding signal in the experiment with SPI1 was 1.26 fold enrichment (6-mer frequency, TF over GST control); with SPIB, 1.2 fold enrichment (6-mer frequency, TF over GST control); with ELK3, 1.23 fold enrichment (6-mer frequency, TF over GST control); with FEV it was 1.24 fold enrichment (6-mer frequency, TF over GST control); in the experiment with ETV5, 1.31 fold enrichment (6-mer frequency, TF over GST control); with HSF1 it was 1.1 fold enrichment (6-mer frequency, TF over GST control). The binding signal with SPIC is 1.4 fold enrichment (6-mer frequency, TF over GST control); in the experiment with ELF4 it was 1.28 fold enrichment (6-mer frequency, TF over GST control); in the experiment with ELK4 it was 1.29 fold enrichment (6-mer frequency, TF over GST control); with ETV2 it was 1.31 fold enrichment (6-mer frequency, TF over GST control); in the experiment with ELF3, 1.39 fold enrichment (6-mer frequency, TF over GST control); with CRX it was 1.14 fold enrichment (6-mer frequency, TF over GST control). Also, the binding signal with ETV1 was 1.36 fold enrichment (6-mer frequency, TF over GST control).
